# Assay results as given in the supplement of paper PMC10646978.
# ± gives the standard deviation.
# Assays:
# Details in all cases: modulator concentration 10 µM
# [1] = system: RAW-Dual (murine macrophage reporter line); experiment: NF-kB reporter (SEAP) activity fold change vs agonist alone; higher = enhanced NF-kB activity
# Outline: (§1)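 Overnight stimulation with a PRR agonist followed pre-incubation for 1 hour at 37 °C with compound at 10 μM final. This was done in RAW-Dual murine macrophage reporter cells seeded at 50 000 per well in 384-well plates. NF-κB (SEAP, QUANTI-Blue absorbance at 620 nm) and IRF (Lucia luciferase, QUANTI-Luc luminescence) were read from the supernatant. Each reporter's fold change relative to the mean agonist-only control on the same plate was averaged over replicate plates.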
# [2] = system: RAW-Dual (murine macrophage reporter line); experiment: IRF reporter (Lucia luciferase) activity fold change vs agonist alone; higher = enhanced IRF activity
# Outline: as §1
# [3] = system: RAW-Dual (murine macrophage reporter line); experiment: viability score (confluency relative to resting cells, overnight) (fraction); higher = more viable, active = viable (0.7 or more)
# Outline: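 In 384-well plates, RAW-Dual macrophages received compound at a final 10 μM overnight. Two confluency masks were then made with IncuCyte software from IncuCyte images of all imaged wells. The viability score is defined as confluency relative to resting cells. Passing the cutoff required both masks to lie above 70% of resting cells.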
# [4] = agonist: CpG ODN 1826 0.5 ug/mL
SMILES,"NF-kB reporter [1, 4]",NF-kB reporter ([1]; agonist: LPS 0.1 ug/mL),NF-kB reporter ([1]; agonist: MPLA […]),IRF reporter ([2]; agonist: 3'3'-cGAMP 10 ug/mL),IRF reporter ([2]; agonist: LPS 0.1 ug/mL),IRF reporter ([2]; agonist: MPLA […]),viability score [3]
CCCCC(=O)N(Cc1ccc(-c2ccccc2-c2nn[nH]n2)cc1)[C@H](C(=O)O)C(C)C,1.04 ± 0.16,1.03 ± 0.15,0.903 ± 0.05,0.589 ± 0.054,0.855 ± 0.14,0.704 ± 0.12,0.996 (active)
COc1ccc(N(CC(=O)NCCSCc2ccccc2)S(C)(=O)=O)cc1Cl,0.873 ± 0.15,1.06 ± 0.071,0.893 ± 0.068,0.864 ± 0.12,1.08 ± 0.1,0.85 ± 0.18,1.01 (active)
CCCCOc1cc(C(=O)NCCN(CC)CC)c2ccccc2n1.Cl,0.759 ± 0.17,1.04 ± 0.18,1.04 ± 0.067,0.776 ± 0.039,1.41 ± 0.41,1.82 ± 0.14,0.93 (active)
O=C(O)/C=C/c1ccc(Cn2ccnc2)cc1,0.812 ± 0.079,0.873 ± 0.05,1.07 ± 0.093,1.02 ± 0.062,1.16 ± 0.067,1.13 ± 0.12,1.01 (active)
Nc1nccs1,0.948 ± 0.14,1.22 ± 0.088,0.91 ± 0.055,0.89 ± 0.03,1.32 ± 0.16,1.2 ± 0.09,1 (active)
CCCC1CC(C(=O)NC(C(C)O)C2OC(SC)C(O)C(O)C2O)N(C)C1.Cl (centres undefined),0.947 ± 0.073,0.93 ± 0.072,0.924 ± 0.099,0.956 ± 0.031,1.24 ± 0.11,1.32 ± 0.17,1.04 (active)
Cc1cc(C(=O)Nc2nnc(-c3ccc(F)cc3)o2)n(C)n1,0.915 ± 0.1,0.985 ± 0.084,1.1 ± 0.064,0.929 ± 0.059,1.18 ± 0.24,1.22 ± 0.5,0.873 (active)
Nc1cccc(O)c1,0.98 ± 0.099,1.08 ± 0.069,1.03 ± 0.023,0.983 ± 0.09,0.946 ± 0.092,0.938 ± 0.11,0.997 (active)
O=[N+]([O-])c1ccc(-n2cccc2C=NNc2nc(N3CCCCC3)nc(N3CCCCC3)n2)cc1,0.994 ± 0.087,1.01 ± 0.12,0.926 ± 0.054,0.907 ± 0.039,1.38 ± 0.12,1.05 ± 0.1,1 (active)
O=C(CSc1nc2c(c(=O)n1-c1ccccc1)SCC2)N1CCN(c2ccccc2)CC1,0.985 ± 0.08,1.09 ± 0.057,1.14 ± 0.036,1.15 ± 0.081,0.879 ± 0.046,0.953 ± 0.076,1 (active)
CC(=O)Oc1c(C)cc2sc3ccccc3c(=O)c2c1C,1.06 ± 0.18,0.87 ± 0.077,0.927 ± 0.095,0.846 ± 0.032,1.25 ± 0.12,1.2 ± 0.12,0.998 (active)
CCn1c(=O)c(-c2ccn[nH]2)cc2c(C)nc(N)nc21,0.877 ± 0.054,1.01 ± 0.093,1.17 ± 0.065,1.01 ± 0.048,1.33 ± 0.23,1.45 ± 0.53,1 (active)
CC(=O)N1CCc2ccc(NC(=O)C3(c4ccccc4)CCOCC3)cc2C1,0.91 ± 0.063,1 ± 0.082,1.4 ± 0.075,1.22 ± 0.06,1.28 ± 0.24,1.31 ± 0.54,0.979 (active)
Cn1nc2c(c1CNS(=O)(=O)CCC(F)(F)F)CCC2,0.93 ± 0.077,0.805 ± 0.064,1.17 ± 0.15,1.01 ± 0.049,1.32 ± 0.2,1.41 ± 0.49,0.981 (active)
O=C(NC1CCN(c2ncnc3c2CCCC3)CC1)c1ccc(=O)[nH]c1,1.09 ± 0.13,1.09 ± 0.11,0.949 ± 0.057,0.957 ± 0.096,1.24 ± 0.11,1.07 ± 0.1,1.02 (active)
CN1C(=O)C(=NNC(=O)c2ccccc2Cl)c2cc(Br)cc(Br)c21,1.13 ± 0.091,0.997 ± 0.081,1.03 ± 0.057,0.897 ± 0.15,1.12 ± 0.078,1.01 ± 0.32,1 (active)
Cn1ncc(Cl)c1-c1cc(C(=O)N[C@H](CN)Cc2cccc(F)c2)sc1Cl,0.833 ± 0.2,1.54 ± 0.11,1.64 ± 0.17,0.69 ± 0.026,1.55 ± 0.21,1.79 ± 0.33,0.647 (inactive)
CCOC(=O)CN1CCOCCOCCN(CC(=O)OCC)CCOCCOCC1,0.937 ± 0.078,0.971 ± 0.061,0.957 ± 0.067,0.974 ± 0.052,1.23 ± 0.088,1.02 ± 0.1,1.01 (active)
COCCCOc1ccnc(CS(=O)c2nc3ccccc3[nH]2)c1C (centres undefined),1.24 ± 0.3,1.07 ± 0.098,1.11 ± 0.11,0.839 ± 0.029,1.22 ± 0.13,1.28 ± 0.23,0.98 (active)
Clc1ccccc1C1Nc2cccc3cccc(c23)N1,1.04 ± 0.092,0.898 ± 0.091,0.867 ± 0.084,0.684 ± 0.06,0.967 ± 0.14,0.792 ± 0.14,0.97 (active)
COC(c1ccccc1)(c1ccccc1)[C@H](Oc1nc(C)cc(C)n1)C(=O)O,1.32 ± 0.18,1.08 ± 0.11,0.901 ± 0.055,1.05 ± 0.043,1.3 ± 0.14,1.15 ± 0.11,1 (active)
COc1ccc(-c2nc(CNC(=O)C3CCN(c4cc(C5CC5)ncn4)CC3)cs2)cc1,0.957 ± 0.066,1.4 ± 0.11,1.16 ± 0.05,1.05 ± 0.062,1.24 ± 0.14,1.29 ± 0.25,1 (active)
COC(=O)C1=C(C)NC(C)=C(C(=O)OC)C1c1c(F)cccc1Cl,0.828 ± 0.067,1.27 ± 0.072,1.42 ± 0.092,1.1 ± 0.04,1.17 ± 0.11,1.2 ± 0.23,0.979 (active)
CC1CC(C)CN(S(=O)(=O)CCCOc2ccc3c(c2)OCO3)C1 (centres undefined),1.05 ± 0.06,1.04 ± 0.064,1.01 ± 0.061,0.906 ± 0.03,1.24 ± 0.09,1.05 ± 0.14,0.956 (active)
CC(C)(C)C1(O)CC(C(F)(F)F)=NN1C(=O)c1cccc([N+](=O)[O-])c1 (centres undefined),0.62 ± 0.091,1.08 ± 0.062,0.873 ± 0.052,1.01 ± 0.025,1.48 ± 0.27,1.01 ± 0.22,0.974 (active)
CN(C/C=C/C#CC(C)(C)C)Cc1cccc2ccccc12,0.812 ± 0.066,0.987 ± 0.059,1.08 ± 0.095,1.12 ± 0.055,1.24 ± 0.078,1.27 ± 0.12,1.01 (active)
CCN(C=Nc1sc2c(c1C#N)CC(C)(C)NC2(C)C)CC,0.759 ± 0.059,0.93 ± 0.054,0.901 ± 0.093,0.969 ± 0.044,1.24 ± 0.071,1.29 ± 0.22,0.992 (active)
